Results published in PubChem BioAssay (EPA / NIEHS).
“And” between values parts separate entries of the source, which are not always exact repeats. Identical values can stand only once. The source holds several records for some structures; these can differ, active in one and inactive in another. The source made the active and inactive calls. The calls were made as follows: active = hit-call score of the fitted dose curve at least 0.9, where 1 is the maximum; inactive = score below 0.9.

What was measured:
[1] = ATG_E_Box_CIS: Attagene CIS-FACTORIAL HepG2 Assay for human Enhancer Box (E-box) (AID 2282936); conditions: HepG2 E-box cis-reporter transcription, actives raise or lower the signal
Summary of the method: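 Fluorescent reporter fragments separated by capillary electrophoresis gave the signal; mRNA came from HepG2 cells transfected with cis-element reporters and treated 24 h. Curves fitted bidirectionally relative to DMSO controls.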

[2] = ATG_M_61_CIS: Attagene CIS-FACTORIAL HepG2 Assay for M61 Transcription Factor (Internal Marker) (AID 2282937); conditions: HepG2 Attagene CIS-FACTORIAL M61 internal marker reporter; actives raise or lower the signal
Summary of the method: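 Multiplexed reporter mRNA assay, HepG2 human hepatoma cells, 24 h treatment. Signal: FAM-labelled, HpaI-digested RT-PCR fragments by CE. Fit: bidirectional, baseline DMSO.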

[3] = ATG_EGR_CIS: Attagene CIS-FACTORIAL HepG2 Assay for human Early Growth Response 1 (EGR1) (AID 2282938); conditions: HepG2 Attagene CIS-FACTORIAL EGR reporter mRNA; actives raise or lower the signal
Summary of the method: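 Multiplexed cis-reporter system in human hepatoma HepG2 cells, transiently transfected. Cells are dosed for 24 h; reporter transcripts are amplified, fluorescently tagged and sized by capillary electrophoresis, with DMSO as negative control.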

[4] = ATG_M_19_CIS: Attagene CIS-FACTORIAL HepG2 Assay for M19 Transcription Factor (Internal Marker) (AID 2282939); conditions: HepG2 Attagene CIS-FACTORIAL M19 internal marker reporter; actives raise or lower the signal
Summary of the method: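 Internal marker readout, fitted in both directions against DMSO, from HepG2 cells carrying transfected cis-element reporter constructs; RT-PCR and capillary electrophoresis of reporter mRNA after 24 h exposure.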

[5] = ATG_ERE_CIS: Attagene CIS-FACTORIAL HepG2 Assay for Estrogen Response Element (ERE) (AID 2282940); conditions: HepG2 ERE cis-reporter, Attagene RNA transcript; actives raise or lower the signal
Summary of the method: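 After 24 h compound treatment, RNA from transfected HepG2 cells was reverse-transcribed, reporter cDNA PCR-amplified, FAM-labelled, HpaI-cut and resolved by capillary electrophoresis. ERE-driven cis reporter transcripts reflect endogenous factors; gain or loss scored against DMSO.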

[6] = ATG_Ets_CIS: Attagene CIS-FACTORIAL HepG2 Assay for human Erythroblast Transformation Specific (ETS) (AID 2282941); conditions: HepG2 ETS cis-reporter transcription, actives raise or lower the signal
Summary of the method: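 RT-PCR/capillary electrophoresis fluorescence read-out of reporter mRNA; HepG2 transient multi-reporter transfection; 24 h compound exposure; gain or loss of signal fitted bidirectionally relative to DMSO.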

[7] = target: Hepatocyte nuclear factor 3-beta (Homo sapiens) (UniProt Q9Y261); experiment: ATG_FoxA2_CIS: Attagene CIS-FACTORIAL HepG2 Assay for human Forkhead box A2 (FOXA2) (AID 2282942); conditions: HepG2 cis-reporter transcription factor activity, 24 h; actives raise or lower the signal
Chain of Hepatocyte nuclear factor 3-beta (Homo sapiens) (Q9Y261 whole entry, looked up): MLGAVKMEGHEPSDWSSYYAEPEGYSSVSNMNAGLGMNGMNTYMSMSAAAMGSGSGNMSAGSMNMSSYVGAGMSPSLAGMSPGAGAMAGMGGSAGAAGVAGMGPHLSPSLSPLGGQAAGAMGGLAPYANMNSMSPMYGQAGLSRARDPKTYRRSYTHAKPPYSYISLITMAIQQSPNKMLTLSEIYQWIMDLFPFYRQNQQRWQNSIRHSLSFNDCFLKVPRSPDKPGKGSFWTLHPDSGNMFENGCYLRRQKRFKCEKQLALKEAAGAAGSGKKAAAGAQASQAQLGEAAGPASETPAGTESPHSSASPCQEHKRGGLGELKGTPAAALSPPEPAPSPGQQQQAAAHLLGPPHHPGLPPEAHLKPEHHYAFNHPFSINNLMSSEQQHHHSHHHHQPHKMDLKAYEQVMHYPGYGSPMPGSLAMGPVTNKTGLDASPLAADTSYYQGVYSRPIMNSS
Summary of the method: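 Multiplexed cis-element reporter assay in transiently transfected HepG2. Twenty-four hours post-dosing, RNA was reverse-transcribed, amplified, FAM-labelled, HpaI-digested and separated by CE. Activity gain or loss relative to DMSO.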

[8] = ATG_FoxO_CIS: Attagene CIS-FACTORIAL HepG2 Assay for human Forkhead box O (FoxO) (AID 2282943); conditions: HepG2 Attagene cis-reporter, FoxO element, mRNA; actives raise or lower the signal
Summary of the method: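 Endogenous transcription factor activity read from multiplexed cis-promoter reporter transcripts in transiently transfected HepG2, 24 h after dosing. Reporter RNA measured via RT-PCR plus capillary electrophoresis of FAM-labeled products; gain or loss relative to DMSO.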

[9] = ATG_GATA_CIS: Attagene CIS-FACTORIAL HepG2 Assay for human GATA Binding Protein (AID 2282944); conditions: HepG2 GATA cis-element reporter, Attagene multiplex mRNA; actives raise or lower the signal
Summary of the method: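 Reporter transcripts from a GATA cis-regulated unit, among multiplexed reporters in transfected HepG2 cells, were measured by RT-PCR with capillary electrophoresis after 24 h dosing. Induction or loss scored relative to DMSO.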

[10] = ATG_GLI_CIS: Attagene CIS-FACTORIAL HepG2 Assay for human Zinc Finger Protein GLI1 (AID 2282945); conditions: HepG2, Attagene cis-factorial reporter mRNA, GLI element; actives raise or lower the signal
Summary of the method: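 Bidirectional curve fits relative to DMSO, using reporter mRNA levels from RT-PCR plus capillary electrophoresis. Cells were HepG2 transiently carrying cis-regulated reporter constructs, harvested 24 h after dosing.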

[11] = ATG_GRE_CIS: Attagene CIS-FACTORIAL HepG2 Assay for human Glucocorticoid Response Elements (GRE) (AID 2282947); conditions: HepG2 GRE cis-reporter, Attagene multiplex mRNA; actives raise or lower the signal
Summary of the method: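 Multiplexed cis-reporter mRNA induction, HepG2, 24 h post-dose. RT-PCR, FAM-labelled, HpaI-digested amplicons by CE. Bidirectional fit vs DMSO.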

[12] = ATG_ISRE_CIS: Attagene CIS-FACTORIAL HepG2 Assay for human Interferon Regulatory Factor 1 (IRF1) binding to an Interferon-Stimulated Response Element (ISRE) (AID 2282948); conditions: HepG2 ISRE cis-reporter (Attagene), mRNA transcription readout; actives raise or lower the signal
Summary of the method: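 Read-out: fluorescent RT-PCR products resolved by capillary electrophoresis, reporting endogenous transcription factor activity via ISRE-driven reporter mRNA in transfected HepG2 cells dosed for 24 h; gain or loss fitted relative to DMSO.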

[13] = ATG_M_32_CIS: Attagene CIS-FACTORIAL HepG2 Assay for M32 Transcription Factor (Internal Marker) (AID 2282949); conditions: HepG2 Attagene cis-factorial M32 reporter, mRNA; actives raise or lower the signal;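 also: background control marker of the multiplexed CIS panel rather than a real target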
Summary of the method: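 Transient MRTU transfection of HepG2; 24 h compound treatment; TriZol RNA, oligo(dT) RT, reporter PCR, 6-FAM primer extension, HpaI cut, CE. Gain/loss of signal vs DMSO.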

[14] = target: Hypoxia-inducible factor 1-alpha (Homo sapiens) (UniProt Q16665); experiment: ATG_HIF1a_CIS: Attagene CIS-FACTORIAL HepG2 Assay for human Hypoxia Inducible Factor 1 (HIF1A) (AID 2282951); conditions: HepG2 Attagene cis-factorial HIF1a reporter transcription; actives raise or lower the signal
Chain of Hypoxia-inducible factor 1-alpha (Homo sapiens) (Q16665 whole entry, looked up): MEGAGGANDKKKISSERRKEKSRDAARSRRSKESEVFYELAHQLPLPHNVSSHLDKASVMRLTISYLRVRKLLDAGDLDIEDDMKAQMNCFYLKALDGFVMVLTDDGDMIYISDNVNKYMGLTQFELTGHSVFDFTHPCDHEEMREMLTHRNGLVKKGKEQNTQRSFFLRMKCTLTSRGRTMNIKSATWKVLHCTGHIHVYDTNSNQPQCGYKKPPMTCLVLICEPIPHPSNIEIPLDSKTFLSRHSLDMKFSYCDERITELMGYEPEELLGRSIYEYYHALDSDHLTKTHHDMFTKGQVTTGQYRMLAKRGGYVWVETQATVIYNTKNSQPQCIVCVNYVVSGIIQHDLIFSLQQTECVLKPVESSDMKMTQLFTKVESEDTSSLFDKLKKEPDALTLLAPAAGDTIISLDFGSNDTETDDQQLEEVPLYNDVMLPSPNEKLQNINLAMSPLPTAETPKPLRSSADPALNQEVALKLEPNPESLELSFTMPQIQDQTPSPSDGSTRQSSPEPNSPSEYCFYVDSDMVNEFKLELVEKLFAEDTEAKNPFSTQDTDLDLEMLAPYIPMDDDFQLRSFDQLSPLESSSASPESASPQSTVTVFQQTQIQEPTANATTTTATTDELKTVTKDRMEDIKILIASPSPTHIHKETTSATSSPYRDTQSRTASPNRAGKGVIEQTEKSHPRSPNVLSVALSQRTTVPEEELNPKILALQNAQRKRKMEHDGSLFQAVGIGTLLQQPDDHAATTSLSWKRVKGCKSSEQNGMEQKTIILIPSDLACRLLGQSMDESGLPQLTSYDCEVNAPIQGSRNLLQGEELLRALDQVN
Summary of the method: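 Cis-element reporter constructs were transiently transfected into HepG2 cells, which were treated for 24 h; reporter RNA was reverse-transcribed, amplified, labelled and resolved by capillary electrophoresis.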

[15] = target: Hepatocyte nuclear factor 6 (Homo sapiens) (UniProt Q9UBC0); experiment: ATG_HNF6_CIS: Attagene CIS-FACTORIAL HepG2 Assay for human Hepatocyte Nuclear Factor 6 (HNF6) (AID 2282952); conditions: HepG2 Attagene cis-factorial HNF6 reporter transcription; actives raise or lower the signal
Chain of Hepatocyte nuclear factor 6 (Homo sapiens) (Q9UBC0 whole entry, looked up): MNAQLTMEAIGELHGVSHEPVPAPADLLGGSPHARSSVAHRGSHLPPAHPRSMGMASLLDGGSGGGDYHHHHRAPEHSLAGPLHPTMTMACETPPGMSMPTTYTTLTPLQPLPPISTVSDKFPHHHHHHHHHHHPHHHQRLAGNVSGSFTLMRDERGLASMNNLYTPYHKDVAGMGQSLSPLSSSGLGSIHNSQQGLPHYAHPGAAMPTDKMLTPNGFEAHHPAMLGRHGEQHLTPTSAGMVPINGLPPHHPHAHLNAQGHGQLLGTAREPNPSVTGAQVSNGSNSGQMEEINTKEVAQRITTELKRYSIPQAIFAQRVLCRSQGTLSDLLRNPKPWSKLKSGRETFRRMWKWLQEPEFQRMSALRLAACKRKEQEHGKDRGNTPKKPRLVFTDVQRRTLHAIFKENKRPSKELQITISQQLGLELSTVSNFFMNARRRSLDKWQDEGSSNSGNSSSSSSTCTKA
Summary of the method: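 Activity values derive from bidirectional fitting against DMSO of reporter mRNA levels, measured by capillary electrophoresis of labelled RT-PCR products from HepG2 cells exposed 24 h.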

[16] = target: Heat shock factor protein 1 (Homo sapiens) (UniProt Q00613); experiment: ATG_HSE_CIS: Attagene CIS-FACTORIAL HepG2 Assay for human Heat Shock Transcription Factor 1 (HSE) (AID 2282953); conditions: HepG2 HSE cis-reporter, Attagene RNA transcription; actives raise or lower the signal
Chain of Heat shock factor protein 1 (Homo sapiens) (Q00613 whole entry, looked up): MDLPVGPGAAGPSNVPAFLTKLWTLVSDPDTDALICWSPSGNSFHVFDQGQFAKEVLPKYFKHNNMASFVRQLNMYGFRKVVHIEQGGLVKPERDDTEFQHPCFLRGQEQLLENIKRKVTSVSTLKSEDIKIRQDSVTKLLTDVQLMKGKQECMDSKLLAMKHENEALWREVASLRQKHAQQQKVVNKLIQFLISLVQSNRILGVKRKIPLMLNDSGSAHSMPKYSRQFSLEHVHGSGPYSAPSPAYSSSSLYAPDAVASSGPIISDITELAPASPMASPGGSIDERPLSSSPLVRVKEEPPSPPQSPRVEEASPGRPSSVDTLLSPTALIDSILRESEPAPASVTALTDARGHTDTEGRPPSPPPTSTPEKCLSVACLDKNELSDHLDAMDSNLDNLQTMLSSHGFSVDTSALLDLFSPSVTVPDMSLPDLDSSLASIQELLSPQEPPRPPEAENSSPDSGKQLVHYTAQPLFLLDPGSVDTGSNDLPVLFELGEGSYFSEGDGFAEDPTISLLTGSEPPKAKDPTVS
Summary of the method: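 Endogenous transcription factor activity in transiently transfected HepG2, read as reporter mRNA by RT-PCR with fluorescent capillary electrophoresis after 24 h. Gain or loss of signal fitted versus DMSO baseline.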

[17] = ATG_MRE_CIS: Attagene CIS-FACTORIAL HepG2 Assay for human Metal Responsive Element (MRE) (AID 2282954); conditions: HepG2 MRE cis-reporter transcription, Attagene multiplex; actives raise or lower the signal
Summary of the method: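 Multiplexed cis-reporter assay in human HepG2 liver cells, 24 h incubation with test chemical. Reporter transcripts measured by RT-PCR and capillary electrophoresis; values from bidirectional curve fitting versus DMSO.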

[18] = ATG_PBREM_CIS: Attagene CIS-FACTORIAL HepG2 Assay for human Phenobarbital-responsive Enhancer Module (PBREM) (AID 2282955); conditions: HepG2 PBREM cis-reporter, Attagene multiplexed transcription; actives raise or lower the signal
Summary of the method: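 Multiplexed cis-reporter readout in human hepatoma HepG2 cells; PBREM-regulated transcript quantified after 24 h exposure by fluorescent RT-PCR fragment analysis. Signal changes up or down fitted relative to DMSO.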

[19] = target: Bile acid receptor (Homo sapiens) (UniProt Q96RI1); experiment: ATG_IR1_CIS: Attagene CIS-FACTORIAL HepG2 Assay for human Nuclear Receptor Subfamily 1 Group H Member 4 (NR1H4), IR1 submotif (AID 2282946); conditions: IR1 reporter transcription, actives raise or lower the signal
Chain of Bile acid receptor (Homo sapiens) (Q96RI1 whole entry, looked up): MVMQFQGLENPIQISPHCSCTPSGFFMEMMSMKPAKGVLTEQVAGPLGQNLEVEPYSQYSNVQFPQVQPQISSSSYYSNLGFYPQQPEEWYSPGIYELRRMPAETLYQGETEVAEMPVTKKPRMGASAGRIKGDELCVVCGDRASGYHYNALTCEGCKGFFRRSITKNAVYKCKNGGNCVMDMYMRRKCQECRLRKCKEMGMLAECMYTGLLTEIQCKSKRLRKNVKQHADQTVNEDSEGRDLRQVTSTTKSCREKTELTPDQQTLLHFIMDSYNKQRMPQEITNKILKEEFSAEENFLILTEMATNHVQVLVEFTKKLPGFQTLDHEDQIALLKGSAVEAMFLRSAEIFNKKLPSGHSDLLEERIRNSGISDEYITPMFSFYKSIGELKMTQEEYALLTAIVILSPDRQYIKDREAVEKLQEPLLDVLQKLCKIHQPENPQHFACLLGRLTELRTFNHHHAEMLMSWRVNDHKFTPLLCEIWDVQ
Summary of the method: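 HepG2 cells transiently transfected with multiplexed cis-element reporter units read endogenous transcription factor activity. After 24 h compound exposure, reporter mRNA was quantified by RT-PCR, fluorescent labelling, HpaI digestion and capillary electrophoresis; bidirectional fitting versus DMSO baseline.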

[20] = ATG_M_06_CIS: Attagene CIS-FACTORIAL HepG2 Assay for M06 Transcription Factor (Internal Marker) (AID 2282950); conditions: HepG2 Attagene CIS-FACTORIAL M06 internal marker reporter; actives raise or lower the signal
Summary of the method: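 Serves as a background control readout. Transfected HepG2 exposed to compounds for 24 h, then reporter transcripts quantified by fluorescent RT-PCR and capillary electrophoresis. Both directions fitted against DMSO baseline.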

Measured: AC50

CN(C)CCO
not listed: [19] | [20]
inactive: all other assays above

CCSC(=O)N(CC)C1CCCCC1
not listed: [18] | [20]
inactive: all other assays above

Cc1cc(O)ccc1Cl
active: [5] 48.5 µM
not listed: [18]
inactive: all other assays above

O=C(O)C(F)(F)C(F)(F)C(F)(F)C(F)(F)C(F)(F)C(F)(F)C(F)(F)C(F)(F)C(F)(F)F
inactive: [1] | [2] | [3] | [4] | [5] | [6] | [7] | [9] | [10] | [11] | [13] | [14] | [15] | [16] | [18]
active: [1] 88.6 µM | [3] 42.9 µM and 22.2 µM | [13] 78.3 µM | [14] 26.6 µM | [15] 58.9 µM | [16] 50.3 µM and 50 µM | [17] 49.2 µM and 42.6 µM and 22.6 µM

CC1=C2C[C@H]3[C@@H](CC=C4C[C@@H](O)CC[C@@]43C)[C@@H]2CC[C@]12O[C@@H]1C[C@H](C)CN[C@H]1[C@H]2C
active: [7] 13 µM | [19] 8.12 µM | [17] 16.1 µM
inactive: all other assays above

ClC1=C(Cl)[C@]2(Cl)[C@@H]3[C@@H](Cl)[C@H]4O[C@H]4[C@@H]3C1(Cl)C2(Cl)Cl
active: [1] 53 µM | [3] 54.9 µM | [4] 179 µM | [9] 162 µM | [12] 57.6 µM | [16] 85.5 µM | [17] 100 µM
not listed: [19]
inactive: all other assays above
